Assay results: PubChem BioAssay AID602329 (Broad Institute, 2012)
The campaign covered roughly 360,000 compounds. About 510 (0.14%) were called active. For the sample, actives were picked, then their nearest neighbours and some compounds at random. Values without a mark were called inactive.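 Rule for the calls: active = mean normalized replicate activity at least 40 and at least half of replicates scoring 40 or more; inconclusive = only one of the two criteria met; inactive = mean below 40 and under half of replicates reaching 40.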

What follows are compounds tested against DNA repair and recombination protein RAD54-like (Homo sapiens) (UniProt Q92698) (assay: inhibitors of human RAD54 branch migration, primary screen, biochemical, fluorescence, single point (AID 602329;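 note: 0% = median of neutral control wells and 100% = median of positive control wells; inhibitors cause a drop in the FAM fluorescence signal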)). Conditions: RAD54 Holliday junction branch migration, FAM/BHQ fluorescence; at 10.4 µM; active compounds read high.
DNA repair and recombination protein RAD54-like (Homo sapiens), sequence (Q92698 whole entry, looked up): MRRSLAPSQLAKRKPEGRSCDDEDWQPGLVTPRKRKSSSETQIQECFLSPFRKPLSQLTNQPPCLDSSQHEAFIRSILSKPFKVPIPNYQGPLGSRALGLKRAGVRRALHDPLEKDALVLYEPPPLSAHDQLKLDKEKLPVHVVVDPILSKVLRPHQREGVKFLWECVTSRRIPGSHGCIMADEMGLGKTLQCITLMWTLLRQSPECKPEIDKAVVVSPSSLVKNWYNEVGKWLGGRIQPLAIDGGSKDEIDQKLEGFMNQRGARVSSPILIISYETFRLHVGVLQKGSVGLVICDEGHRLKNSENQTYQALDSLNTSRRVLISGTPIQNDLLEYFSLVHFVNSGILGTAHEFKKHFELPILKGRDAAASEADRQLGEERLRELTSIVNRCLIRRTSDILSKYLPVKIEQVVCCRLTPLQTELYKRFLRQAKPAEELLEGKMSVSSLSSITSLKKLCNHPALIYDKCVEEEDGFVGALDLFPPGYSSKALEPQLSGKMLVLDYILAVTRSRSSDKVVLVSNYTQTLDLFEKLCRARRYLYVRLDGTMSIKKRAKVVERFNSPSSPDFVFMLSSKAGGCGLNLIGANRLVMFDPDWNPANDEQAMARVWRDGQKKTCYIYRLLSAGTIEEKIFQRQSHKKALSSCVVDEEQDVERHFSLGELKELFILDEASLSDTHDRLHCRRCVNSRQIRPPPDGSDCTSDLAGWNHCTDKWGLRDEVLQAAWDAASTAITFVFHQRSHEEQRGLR

| SMILES | inhibition |
| --- | --- |
| COc1ccc(NC(=O)Nc2ccc3c(c2)CC(=O)N([C@@H](C)CO)C[C@H](C)[C@@H](CN(C)CC2CCCCC2)O3)cc1 | 3.95% |
| Cc1ccc(S(=O)(=O)Nc2ccc3c(c2)C(=O)N([C@H](C)CO)C[C@H](C)[C@@H](CN(C)S(=O)(=O)c2cn(C)cn2)OCCCC[C@H](C)O3)cc1 | 1.15% |
| C[C@H](CO)N1C[C@H](C)[C@@H](CN(C)S(=O)(=O)c2cn(C)cn2)Oc2ccc(N(C)C)cc2CC1=O | -0.235% |
| CC(C)NC(=O)N(C)C[C@H]1OCCCC[C@H](C)Oc2ccc(NC(=O)Nc3ccc4c(c3)OCO4)cc2C(=O)N([C@H](C)CO)C[C@@H]1C | -0.838% |
| C[N+](C)(CCCCCC[N+](C)(C)CCCN1C(=O)c2cccc3cccc(c23)C1=O)CCCN1C(=O)c2cccc3cccc(c23)C1=O | 115% (active) |
| COc1ccc(S(=O)(=O)N2CC[C@H]3[C@@H](CO)N(C)c4ccc(C#Cc5ccccc5OC)cc4[C@H]32)cc1 | 17.3% |
| Cc1noc(C)c1NC(=O)N(C)C[C@H]1Oc2ccc(NS(=O)(=O)c3ccc(Cl)cc3)cc2CC(=O)N([C@H](C)CO)C[C@@H]1C | -4.2% |
| C#CCOCCOCCOCCNc1nc(N2CCN(C(=O)[C@H](CO)n3cc([C@@H](N)C(C)C)nn3)CC2)nc(N2CCN(C(=O)[C@H](CCC(=O)O)n3cc([C@@H](N)[C@H](C)CC)nn3)CC2)n1 | -7.97% |
| C[C@@H]1CN([C@@H](C)CO)S(=O)(=O)c2ccc(-c3ccccc3F)cc2O[C@H]1CN(C)Cc1cncnc1 | -6.21% |
| C[C@@H]1CN([C@H](C)CO)S(=O)(=O)c2ccc(C3=CCCC3)cc2O[C@@H]1CN(C)C(=O)C1CCC1 | -3.7% |
| CO[C@H]1CC[C@H]2CCOc3c(C#N)cccc3C(=O)N(C)CC3(CCCCC3)CC(=O)N(C)C[C@@H]1O2 | -12.8% |
| CC(=O)N(C)C[C@@H]1Oc2cc(C#Cc3ccccc3F)ccc2S(=O)(=O)N([C@@H](C)CO)C[C@@H]1C | -0.527% |
| C[C@H]1CN([C@@H](C)CO)C(=O)c2cc(C#CC3CCCC3)cnc2O[C@@H]1CN(C)C(=O)Cc1ccccn1 | 3.4% |
| CC1CCN(CCCn2c(SCC(=O)NC3CCCC3)nc3ccccc3c2=O)CC1 | -8.12% |
| C[C@H](CO)N1C[C@H](C)[C@H](CN(C)C)Oc2ncc(-c3ccncc3)cc2C1=O | 8.42% |
| C[C@@H]1CN([C@@H](C)CO)C(=O)Cc2cc(NC(=O)Nc3ccc4c(c3)OCO4)ccc2O[C@@H]1CN(C)S(=O)(=O)c1ccc(Cl)cc1 | 1.58% |
| C#CCOCCOCCOCCNc1nc(N2CCN(C(=O)C([C@@H](C)O)n3cc([C@@H](N)CCCCN)nn3)CC2)nc(N2CCN(C(=O)[C@H](CCCCN)n3cc(CN)nn3)CC2)n1 (stereo partly specified) | 69.5% (active) |
| CCCNC(=O)C[C@@H]1CC[C@@H]2[C@H](COc3ccc(NC(=O)c4cc(F)cc(F)c4)cc3C(=O)N2C)O1 | 1.51% |
| COc1ccc(S(=O)(=O)Nc2ccc3c(c2)CC(=O)N([C@H](C)CO)C[C@@H](C)[C@@H](CN(C)S(=O)(=O)c2ccc(F)cc2)O3)cc1 | -1.32% |
| COc1ccc(CCNC(=O)c2ccc3c(c2)NC(=O)C(N2CCOCC2)S3)cc1OC (stereo unspecified) | -1.36% |
| COCC(=O)Nc1ccc2c(c1)[C@@H]1C[C@@H](CC(=O)N3CCN(C)CC3)O[C@H](CO)[C@@H]1O2 | 7.82% |
| CO[C@@H]1CN(C)C(=O)c2cc(NC(=O)C3CCOCC3)ccc2OC[C@@H](C)NC[C@@H]1C | 8.52% |
| CO[C@@H]1CN(C)C(=O)c2cc(NS(=O)(=O)CC(F)(F)F)ccc2OC[C@@H](C)N(Cc2ccccn2)C[C@H]1C | -9.64% |
| Cc1ccc2nc3c(cc(C(=O)NCCc4ccccc4)c(=N)n3CC3CCCO3)c(=O)n2c1 (stereo unspecified) | 12.1% |
| C[C@H](CO)N1C[C@H](C)[C@@H](CN(C)S(=O)(=O)c2ccc(Cl)cc2)Oc2ccc(NS(=O)(=O)c3cn(C)cn3)cc2C1=O | -4.21% |
| CO[C@H]1CN(C)C(=O)c2cc(NC(=O)C3CC3)ccc2OC[C@H](C)N(CC2CCCC2)C[C@@H]1C | -8.31% |

| SMILES | inhibition |
| --- | --- |
| C[C@@H]1CN([C@H](C)CO)C(=O)c2cccc(NS(=O)(=O)c3ccc(Cl)cc3)c2O[C@@H]1CN(C)Cc1ccc(Cl)c(Cl)c1 | -2.03% |
| COC(=O)C[C@H]1CC[C@H]2[C@H](COc3ccc(NC(=O)C4CC4)cc3C(=O)N2C)O1 | -2.57% |
| CCC(=O)N1C[C@H](C)[C@H](OC)CN(C)C(=O)c2ccc(NC(=O)c3cnccn3)cc2OC[C@@H]1C | -7.7% |
| O=C(C[C@@H]1C=C[C@@H](NC(=O)Nc2cccc(F)c2)[C@H](CO)O1)NCC1CCCCC1 | -1.32% |
| C[C@@H]1CN([C@@H](C)CO)C(=O)c2cccc(NS(=O)(=O)c3ccccc3)c2O[C@@H]1CN(C)S(=O)(=O)c1ccc(F)cc1 | -8.79% |
| O=C(NC1Cc2ccccc2C1)[C@@H]1[C@@H](CO)[C@@H]2Cn3c(ccc(C4=CCCC4)c3=O)[C@H]1N2CC1CC1 | 2.91% |
| Cc1cc(Nc2cc(N3CCN(C)CC3)nc(Sc3ccc(NC(=O)C4CC4)cc3)n2)n[nH]1 | 17.6% |
| CN1CCN(Cc2c(O)ccc3c2oc(=O)c2ccccc23)CC1 | 61.1% (active) |
| CC(C)NC(=O)Nc1ccc2c(c1)C(=O)N([C@H](C)CO)C[C@@H](C)[C@@H](CN(C)Cc1ccncc1)O2 | -0.866% |
| O=C(NCCCN1CCOCC1)c1cc(-c2cccc(O)c2)on1 | 10.7% |
| COC(=O)[C@@H]1[C@@H](CO)[C@@H]2Cn3c(ccc(-c4ccccc4)c3=O)[C@@H]2N1C(=O)C1CC1 | -7.82% |
| CCNC(=O)C[C@@H]1CC[C@@H]2[C@@H](COc3ccc(NC(=O)c4cccc(C(F)(F)F)c4)cc3C(=O)N2C)O1 | 7.26% |
| Cc1ccc(S(=O)(=O)Nc2ccc3c(c2)C(=O)N([C@@H](C)CO)C[C@H](C)[C@@H](CN(C)C(=O)Nc2ccc(F)cc2)OCCCC[C@H](C)O3)cc1 | 8.58% |
| C#CCOCCOCCOCCNc1nc(N2CCN(C(=O)[C@H](CCCCN)n3cc([C@@H](N)C(C)CC)nn3)CC2)nc(N2CCN(C(=O)[C@H](Cc3ccc(O)cc3)n3cc([C@@H](N)C(C)CC)nn3)CC2)n1 (stereo partly specified) | -6.01% |
| COCC(=O)Nc1ccc2c(c1)[C@@H]1C[C@H](CC(=O)NCc3cc(F)ccc3F)O[C@@H](CO)[C@@H]1O2 | -1.13% |
| CCCNC(=O)N(C)C[C@@H]1Oc2ncc(-c3cccc(C#N)c3)cc2C(=O)N([C@@H](C)CO)C[C@H]1C | 7.71% |
| C[C@@H]1CN([C@@H](C)CO)C(=O)c2cc(-c3ccncc3)cnc2O[C@@H]1CN(C)C(=O)C1CCCCC1 | -1.52% |
| Cc1ccc(S(=O)(=O)N(C)C[C@H]2OCCCC[C@H](C)Oc3ccc(NS(=O)(=O)c4c(C)noc4C)cc3C(=O)N([C@H](C)CO)C[C@@H]2C)cc1 | 3.91% |
| O=C(N[C@H]1CC[C@@H](CCNS(=O)(=O)c2cccc(Cl)c2)O[C@@H]1CO)c1ccncc1 | -2.66% |
| O=C(C[C@@H]1C=C[C@@H](NC(=O)c2cccnc2)[C@H](CO)O1)NCCN1CCCCC1 | 0.617% |
| C[C@@H]1CN([C@@H](C)CO)C(=O)c2cc(NC(=O)Nc3ccc(C(F)(F)F)cc3)ccc2O[C@@H](C)CCCCO[C@H]1CN(C)C(=O)c1ccccc1 | -3.03% |
| CCOc1ccc(OCCSc2nc3ccccc3n2CC(=O)O)cc1 | -7.61% |
| COc1cccc(NC(=O)C[C@@H]2CC[C@H]3[C@@H](COc4ccc(NC(=O)C5CCOCC5)cc4C(=O)N3C)O2)c1 | -1.97% |
| CO[C@@H]1CN(C)C(=O)c2cc(NC(=O)C3CCCC3)ccc2OC[C@@H](C)N(Cc2ccc(F)cc2)C[C@H]1C | -4.74% |
| C[C@@H]1CCCCO[C@@H](CN(C)C(=O)c2ccccc2)[C@@H](C)CN([C@@H](C)CO)C(=O)c2cc(NS(=O)(=O)c3ccccc3)ccc2O1 | -0.712% |
